Results reported in PubChem BioAssay AID1159580 (chemical genetic matrix, 2015).
“And” between values parts separate entries of the source, which are not always exact repeats. Equal entries are not always repeated. The campaign covered roughly 5,500 compounds. About 2,000 (36%) were called active. Roughly 18% stayed inconclusive and do not appear here. Rule as the data show it: active = normalized growth mostly below about 0.91 (no sharp cut-off); inconclusive = no clear call, values can overlap the other calls; inactive = mostly above about 0.92. This is one part of the list.

Assay: chemical genetic growth profiling, strain panel (AID 1159580);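 also: tested at 20 µM; growth read once vehicle control cultures reached saturation at 30 °C; 1 = growth at the plate median or of vehicle wells; lower values mean less growth of the strain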
Conditions: S. cerevisiae deletion strains, growth OD

Measured: normalized growth

CC(C)NCC(O)COc1cccc2[nH]ccc12 (centres undefined)
inactive: locus YAL013W, strain DEP1, stronger effect = lower value 1 and 0.99 | locus YAL021C, strain ccr4, stronger effect = lower value 1.01 | locus YAL026C, strain drs2, stronger effect = lower value 0.986 | locus YAL030W, strain snc1, stronger effect = lower value 0.982 | locus YAL040C, strain CLN3, stronger effect = lower value 0.983 and 0.988 | locus YBL061C, strain skt5, stronger effect = lower value 0.977 | locus YBR009C, strain hhf1, stronger effect = lower value 0.983 | locus YBR021W, strain FUR4, stronger effect = lower value 1.02 | locus YBR023C, strain chs3, stronger effect = lower value 0.979 | locus YBR171W, strain sec66, stronger effect = lower value 0.979 | locus YBR229C, strain ROT2, stronger effect = lower value 0.999 | locus YBR231C, strain swc5, stronger effect = lower value 0.986 | locus YBR279W, strain paf1, stronger effect = lower value 0.992 | locus YCL011C, strain gbp2, stronger effect = lower value 0.98 | locus YCL016C, strain dcc1, stronger effect = lower value 0.981 | locus YCL029C, strain bik1, stronger effect = lower value 0.993 | locus YCL061C, strain MRC1 (second series), stronger effect = lower value 0.998 and 0.999 | locus YCL061C, strain MRC1, stronger effect = lower value 0.984 | locus YCL069W, strain vba3, stronger effect = lower value 0.983 | locus YCR088W, strain abp1, stronger effect = lower value 0.983 | locus YDL005C, strain med2, stronger effect = lower value 0.988 | locus YDL035C, strain GPR1, stronger effect = lower value 0.993 | locus YDL040C, strain nat1, stronger effect = lower value 0.986 | locus YDL074C, strain BRE1, stronger effect = lower value 1 | locus YDL101C, strain DUN1, stronger effect = lower value 0.988 | locus YDL134C, strain PPH21, stronger effect = lower value 0.989 | locus YDL185W, strain tfp1, stronger effect = lower value 0.947 | locus YDL192W, strain arf1, stronger effect = lower value 0.974 | locus YDR001C, strain nth1, stronger effect = lower value 0.974 | locus YDR069C, strain doa4, stronger effect = lower value 0.976 | locus YDR101C, strain arx1, stronger effect = lower value 0.983 | locus YDR137W, strain rgp1, stronger effect = lower value 0.975 | locus YDR150W, strain NUM1, stronger effect = lower value 1 and 0.997 | locus YDR159W, strain sac3, stronger effect = lower value 0.955 | locus YDR162C, strain NBP2, stronger effect = lower value 0.995 | locus YDR195W, strain ref2 0.927 | locus YDR297W, strain sur2, stronger effect = lower value 0.988 | locus YDR318W, strain mcm21, stronger effect = lower value 0.977 | locus YDR334W, strain swr1, stronger effect = lower value 0.978 | locus YDR335W, strain msn5, stronger effect = lower value 0.983 | locus YDR363W, strain ESC2, stronger effect = lower value 0.991 and 0.993 | locus YDR388W, stronger effect = lower value 0.979 | locus YDR392W, strain spt3, stronger effect = lower value 0.902 | locus YDR502C, strain sam2, stronger effect = lower value 0.986 | locus YEL003W, strain gim4, stronger effect = lower value 0.988 | locus YEL037C, strain rad23, stronger effect = lower value 1.01 | locus YEL061C, strain CIN8 (second series), stronger effect = lower value 0.972 | locus YEL061C, strain CIN8, stronger effect = lower value 0.997 | locus YER002W, strain NOP16, stronger effect = lower value 0.987 and 1.02 | locus YER015W, strain faa2, stronger effect = lower value 0.989 | locus YER016W, strain bim1, stronger effect = lower value 0.979 | locus YER110C, stronger effect = lower value 0.978 | locus YER111C, strain swi4, stronger effect = lower value 0.983 | locus YER155C, strain BEM2 (second series), stronger effect = lower value 0.97 | locus YER155C, strain BEM2, stronger effect = lower value 0.994 | locus YER167W, strain BCK2, stronger effect = lower value 0.991 | locus YFR010W, strain ubp6, stronger effect = lower value 0.961 | locus YGL078C, strain dbp3, stronger effect = lower value 0.99 | locus YGL086W, strain mad1, stronger effect = lower value 0.999 | locus YGL167C, strain pmr1, stronger effect = lower value 0.976 | locus YGL173C, strain kem1, stronger effect = lower value 0.989 | locus YGL227W, strain vid30, stronger effect = lower value 0.977 | locus YGL240W, strain doc1, stronger effect = lower value 0.986 | locus YGL248W, strain PDE1, stronger effect = lower value 0.997 | locus YGL253W, strain hxk2, stronger effect = lower value 0.981 | locus YGR078C, strain PAC10, stronger effect = lower value 0.993 and 1.01 | locus YGR135W, strain pre9, stronger effect = lower value 0.989 | locus YGR229C, strain SMI1, stronger effect = lower value 1.01 | locus YGR252W, strain gcn5, stronger effect = lower value 1.16 | locus YHR013C, strain ard1, stronger effect = lower value 0.943 | locus YHR027C, strain rpn1, stronger effect = lower value 0.986 | locus YHR030C, strain SLT2, stronger effect = lower value 0.99 and 0.988 | locus YHR079C, strain IRE1 (second series), stronger effect = lower value 0.977 | locus YHR079C, strain IRE1, stronger effect = lower value 0.977 | locus YHR094C, strain hxt1, stronger effect = lower value 0.977 | locus YHR129C, strain ARP1, stronger effect = lower value 1 | locus YHR142W, strain chs7, stronger effect = lower value 0.997 | locus YHR200W, strain rpn10, stronger effect = lower value 0.978 | locus YIL066C, strain RNR3, stronger effect = lower value 0.999 | locus YIR030C, strain dcg1, stronger effect = lower value 0.991 | locus YJL092W, strain hpr5, stronger effect = lower value 0.979 | locus YJL095W, strain BCK1 (second series), stronger effect = lower value 0.984 | locus YJL095W, strain BCK1, stronger effect = lower value 1.01 and 0.997 | locus YJL115W, strain asf1, stronger effect = lower value 0.975 | locus YJL129C, strain trk1, stronger effect = lower value 0.997 | locus YJL134W, strain LCB3, stronger effect = lower value 0.984 | locus YJL154C, strain vps35, stronger effect = lower value 0.98 | locus YJL164C, strain tpk1, stronger effect = lower value 1 | locus YJL166W, strain qcr8, stronger effect = lower value 1.01 | locus YJL168C, strain set2, stronger effect = lower value 0.983 | locus YJL187C, strain SWE1 (second series), stronger effect = lower value 0.987 | locus YJL187C, strain SWE1, stronger effect = lower value 0.985 | locus YJR043C, strain POL32, stronger effect = lower value 1 | locus YJR066W, strain TOR1, stronger effect = lower value 0.94
